Assays:
Test in all cases: DAPPL (digital affinity profiling via proximity ligation, sequencing); 10 mM Tris-HCl pH 7.5, 50 mM NaCl, 1 mM DTT, 4% glycerol, room temperature, 30 min; GST-TFs on glutathione beads, 16-mer random dsDNA library, 0.1% formaldehyde crosslink after washing; high values mean tight binding
[1] = biological target: T1, FLI1 (Homo sapiens, UniProt Q01543 1-452); conditions: protein: recombinant; tags: N-terminal GST; dsDNA, one strand shown
T1 sequence: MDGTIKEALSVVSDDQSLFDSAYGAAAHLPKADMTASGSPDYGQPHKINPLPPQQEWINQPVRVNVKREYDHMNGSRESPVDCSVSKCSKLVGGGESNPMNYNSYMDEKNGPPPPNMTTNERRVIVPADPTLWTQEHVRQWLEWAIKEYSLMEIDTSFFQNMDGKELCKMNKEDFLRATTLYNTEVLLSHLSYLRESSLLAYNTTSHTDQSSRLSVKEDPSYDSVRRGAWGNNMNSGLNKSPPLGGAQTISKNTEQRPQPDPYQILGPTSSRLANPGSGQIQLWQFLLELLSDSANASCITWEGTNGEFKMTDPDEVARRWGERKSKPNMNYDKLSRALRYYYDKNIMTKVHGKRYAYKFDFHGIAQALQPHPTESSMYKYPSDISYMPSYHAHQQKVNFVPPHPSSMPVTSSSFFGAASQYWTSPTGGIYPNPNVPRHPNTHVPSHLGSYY
Method in brief: (§1)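 Sequencing on an Illumina NextSeq500 followed washing, crosslinking with 0.1% formaldehyde, proximity ligation (BsaI/T4 ligase, 1 h, 37 °C) and PCR amplification of pools that had been incubated for 30 min at room temperature with 200 nmole of a random double-stranded 16-mer DNA library in Tris/NaCl/DTT/glycerol buffer. Each pool held DNA-barcoded human transcription factors, expressed in yeast as GST fusions and captured on glutathione beads, plus a tag-only sample. Binding signal is a hexamer's read frequency for a factor divided by its frequency in the tag-only sample.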

[2] = biological target: T2, ELK1 (Homo sapiens, UniProt P19419 1-428); conditions: protein: recombinant; tags: N-terminal GST; dsDNA, one strand shown
T2 sequence: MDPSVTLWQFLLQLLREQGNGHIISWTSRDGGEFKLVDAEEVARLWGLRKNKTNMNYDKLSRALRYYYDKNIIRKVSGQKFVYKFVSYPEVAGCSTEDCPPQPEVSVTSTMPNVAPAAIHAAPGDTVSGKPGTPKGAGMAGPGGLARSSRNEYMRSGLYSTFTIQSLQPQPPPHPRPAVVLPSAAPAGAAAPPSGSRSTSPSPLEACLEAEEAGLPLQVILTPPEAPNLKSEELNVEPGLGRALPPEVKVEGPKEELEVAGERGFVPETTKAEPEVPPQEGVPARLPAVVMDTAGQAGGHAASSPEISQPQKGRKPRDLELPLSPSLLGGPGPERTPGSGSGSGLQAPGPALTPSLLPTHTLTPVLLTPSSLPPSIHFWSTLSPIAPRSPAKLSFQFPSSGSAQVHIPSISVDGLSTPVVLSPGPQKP
Method in brief: as §1

[3] = biological target: T3, GABPA (Homo sapiens, UniProt Q06546 1-454); conditions: protein: recombinant; tags: N-terminal GST; dsDNA, one strand shown
T3 sequence: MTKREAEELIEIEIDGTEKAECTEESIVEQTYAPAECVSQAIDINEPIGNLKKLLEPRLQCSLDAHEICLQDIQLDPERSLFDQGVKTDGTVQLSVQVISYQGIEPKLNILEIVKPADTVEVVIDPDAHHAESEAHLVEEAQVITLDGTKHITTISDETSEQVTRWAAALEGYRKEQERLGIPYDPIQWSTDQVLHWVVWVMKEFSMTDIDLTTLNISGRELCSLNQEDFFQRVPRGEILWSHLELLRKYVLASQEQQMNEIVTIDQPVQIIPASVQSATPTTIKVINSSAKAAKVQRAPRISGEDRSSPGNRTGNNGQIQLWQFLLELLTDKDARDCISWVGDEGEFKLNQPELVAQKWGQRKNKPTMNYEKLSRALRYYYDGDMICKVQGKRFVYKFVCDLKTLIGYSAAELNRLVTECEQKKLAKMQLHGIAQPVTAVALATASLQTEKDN
Method in brief: as §1

[4] = biological target: T4, ERG (Homo sapiens, UniProt P11308 1-479); conditions: protein: recombinant; tags: N-terminal GST; dsDNA, one strand shown
T4 sequence: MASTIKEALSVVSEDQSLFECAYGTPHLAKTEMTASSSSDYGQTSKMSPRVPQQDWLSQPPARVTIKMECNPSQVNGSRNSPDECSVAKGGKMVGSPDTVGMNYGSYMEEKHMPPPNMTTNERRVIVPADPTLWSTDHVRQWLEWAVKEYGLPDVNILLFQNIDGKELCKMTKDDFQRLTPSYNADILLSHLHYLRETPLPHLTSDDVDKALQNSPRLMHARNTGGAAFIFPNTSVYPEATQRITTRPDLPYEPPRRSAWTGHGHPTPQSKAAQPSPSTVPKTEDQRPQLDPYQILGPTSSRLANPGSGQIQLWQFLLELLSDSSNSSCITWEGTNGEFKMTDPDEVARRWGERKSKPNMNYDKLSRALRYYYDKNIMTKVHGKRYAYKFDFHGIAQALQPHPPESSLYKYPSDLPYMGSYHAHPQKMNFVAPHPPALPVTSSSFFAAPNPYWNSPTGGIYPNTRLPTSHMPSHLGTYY
Method in brief: as §1

[5] = biological target: ELF1 (Homo sapiens, UniProt P32519 1-619); conditions: protein: recombinant; tags: N-terminal GST; dsDNA, one strand shown
Method in brief: as §1

[6] = biological target: T5, EHF (Homo sapiens, UniProt Q9NZC4 1-300); conditions: protein: recombinant; tags: N-terminal GST; dsDNA, one strand shown
T5 sequence: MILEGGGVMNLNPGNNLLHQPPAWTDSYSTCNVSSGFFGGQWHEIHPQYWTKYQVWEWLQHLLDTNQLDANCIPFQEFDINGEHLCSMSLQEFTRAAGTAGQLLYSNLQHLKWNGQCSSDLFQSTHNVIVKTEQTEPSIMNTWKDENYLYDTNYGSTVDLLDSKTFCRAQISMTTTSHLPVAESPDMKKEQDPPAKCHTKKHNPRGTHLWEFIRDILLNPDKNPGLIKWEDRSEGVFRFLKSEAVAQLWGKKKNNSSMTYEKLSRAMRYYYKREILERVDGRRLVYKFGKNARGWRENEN
Method in brief: as §1

[7] = biological target: SPI1 (Homo sapiens, UniProt P17947 1-270); conditions: protein: recombinant; tags: N-terminal GST; dsDNA, one strand shown
Method in brief: as §1

[8] = biological target: SPIB (Homo sapiens, UniProt Q01892 1-262); conditions: protein: recombinant; tags: N-terminal GST; dsDNA, one strand shown
Method in brief: as §1

[9] = biological target: T6, ELK3 (Homo sapiens, UniProt P41970 1-407); conditions: protein: recombinant; tags: N-terminal GST; dsDNA, one strand shown
T6 sequence: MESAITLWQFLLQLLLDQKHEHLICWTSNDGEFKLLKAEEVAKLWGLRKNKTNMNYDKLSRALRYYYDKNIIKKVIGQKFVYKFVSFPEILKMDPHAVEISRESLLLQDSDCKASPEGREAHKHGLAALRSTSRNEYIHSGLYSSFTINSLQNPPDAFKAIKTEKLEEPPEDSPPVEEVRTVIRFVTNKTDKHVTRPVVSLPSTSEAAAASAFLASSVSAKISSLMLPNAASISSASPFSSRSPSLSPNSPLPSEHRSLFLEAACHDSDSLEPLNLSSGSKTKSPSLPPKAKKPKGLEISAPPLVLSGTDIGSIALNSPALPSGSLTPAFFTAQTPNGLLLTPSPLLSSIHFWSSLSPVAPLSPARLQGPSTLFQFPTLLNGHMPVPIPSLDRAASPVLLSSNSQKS
Method in brief: as §1

[10] = biological target: T7, FEV (Homo sapiens, UniProt Q99581 1-238); conditions: protein: recombinant; tags: N-terminal GST; dsDNA, one strand shown
T7 sequence: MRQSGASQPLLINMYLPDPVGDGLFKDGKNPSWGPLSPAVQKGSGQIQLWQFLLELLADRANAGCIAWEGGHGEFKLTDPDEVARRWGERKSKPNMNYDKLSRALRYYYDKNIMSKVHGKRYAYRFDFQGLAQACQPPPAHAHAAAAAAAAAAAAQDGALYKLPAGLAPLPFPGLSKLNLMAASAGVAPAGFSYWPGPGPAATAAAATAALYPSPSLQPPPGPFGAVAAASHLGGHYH
Method in brief: as §1

[11] = biological target: ETV5 (Homo sapiens, UniProt P41161 1-510); conditions: protein: recombinant; tags: N-terminal GST; dsDNA, one strand shown
Method in brief: as §1

[12] = biological target: HSF1 (Homo sapiens, UniProt Q00613 1-529); conditions: protein: recombinant; tags: N-terminal GST; chain copies: 3; dsDNA, one strand shown
Method in brief: as §1

[13] = biological target: T8, SPIC (Homo sapiens, UniProt Q8N5J4 1-248); conditions: protein: recombinant; tags: N-terminal GST; dsDNA, one strand shown
T8 sequence: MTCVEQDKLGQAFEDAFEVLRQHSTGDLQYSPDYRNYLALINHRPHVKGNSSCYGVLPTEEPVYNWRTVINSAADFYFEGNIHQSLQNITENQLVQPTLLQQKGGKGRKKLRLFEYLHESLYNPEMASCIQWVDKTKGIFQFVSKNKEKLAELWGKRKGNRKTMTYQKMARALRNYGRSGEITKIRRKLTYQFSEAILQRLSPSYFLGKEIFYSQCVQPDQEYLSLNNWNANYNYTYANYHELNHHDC
Method in brief: as §1

[14] = biological target: ELF4 (Homo sapiens, UniProt Q99607 1-663); conditions: protein: recombinant; tags: N-terminal GST; dsDNA, one strand shown
Method in brief: as §1

[15] = biological target: T9, ELK4 (Homo sapiens, UniProt P28324-2 1-405); conditions: protein: recombinant; tags: N-terminal GST; dsDNA, one strand shown
T9 sequence: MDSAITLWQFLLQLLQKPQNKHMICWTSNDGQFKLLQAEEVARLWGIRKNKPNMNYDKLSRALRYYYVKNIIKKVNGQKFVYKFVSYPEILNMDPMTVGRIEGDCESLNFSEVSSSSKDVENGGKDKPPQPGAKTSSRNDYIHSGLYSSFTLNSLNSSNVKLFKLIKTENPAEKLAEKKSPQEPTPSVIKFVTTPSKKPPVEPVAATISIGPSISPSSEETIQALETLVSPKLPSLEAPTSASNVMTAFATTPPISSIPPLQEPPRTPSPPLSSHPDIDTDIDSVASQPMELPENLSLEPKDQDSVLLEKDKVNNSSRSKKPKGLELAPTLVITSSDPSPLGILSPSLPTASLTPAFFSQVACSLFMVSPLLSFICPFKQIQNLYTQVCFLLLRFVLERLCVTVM
Method in brief: as §1

[16] = biological target: T10, ETV2 (Homo sapiens, UniProt O00321 1-342); conditions: protein: recombinant; tags: N-terminal GST; dsDNA, one strand shown
T10 sequence: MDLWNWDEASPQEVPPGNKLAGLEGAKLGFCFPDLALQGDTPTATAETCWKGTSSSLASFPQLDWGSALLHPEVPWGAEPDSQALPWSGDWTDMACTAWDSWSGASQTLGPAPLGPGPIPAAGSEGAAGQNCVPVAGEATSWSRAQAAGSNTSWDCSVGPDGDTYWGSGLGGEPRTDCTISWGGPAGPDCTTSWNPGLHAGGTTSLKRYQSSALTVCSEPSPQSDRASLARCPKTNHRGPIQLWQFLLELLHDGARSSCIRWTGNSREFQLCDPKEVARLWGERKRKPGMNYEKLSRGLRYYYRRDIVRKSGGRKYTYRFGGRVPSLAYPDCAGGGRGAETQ
Method in brief: as §1

[17] = biological target: T11, ELF3 (Homo sapiens, UniProt P78545 1-371); conditions: protein: recombinant; tags: N-terminal GST; dsDNA, one strand shown
T11 sequence: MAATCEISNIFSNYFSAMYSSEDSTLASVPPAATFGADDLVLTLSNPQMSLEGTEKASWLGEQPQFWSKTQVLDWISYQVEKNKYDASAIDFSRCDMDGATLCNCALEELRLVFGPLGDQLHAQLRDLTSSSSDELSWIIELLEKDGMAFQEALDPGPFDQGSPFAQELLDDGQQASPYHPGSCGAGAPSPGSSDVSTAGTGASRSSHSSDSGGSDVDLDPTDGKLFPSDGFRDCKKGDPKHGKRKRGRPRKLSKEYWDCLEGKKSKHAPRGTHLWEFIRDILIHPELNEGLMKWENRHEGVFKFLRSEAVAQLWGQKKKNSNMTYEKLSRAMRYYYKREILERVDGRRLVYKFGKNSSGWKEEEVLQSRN
Method in brief: as §1

[18] = biological target: CRX (Homo sapiens, UniProt O43186 1-299); conditions: protein: recombinant; tags: N-terminal GST; dsDNA, one strand shown
Method in brief: as §1

[19] = biological target: ETV1 (Homo sapiens, UniProt P50549 1-477); conditions: protein: recombinant; tags: N-terminal GST; dsDNA, one strand shown
Method in brief: as §1

ELF4, sequence (Q99607 whole entry): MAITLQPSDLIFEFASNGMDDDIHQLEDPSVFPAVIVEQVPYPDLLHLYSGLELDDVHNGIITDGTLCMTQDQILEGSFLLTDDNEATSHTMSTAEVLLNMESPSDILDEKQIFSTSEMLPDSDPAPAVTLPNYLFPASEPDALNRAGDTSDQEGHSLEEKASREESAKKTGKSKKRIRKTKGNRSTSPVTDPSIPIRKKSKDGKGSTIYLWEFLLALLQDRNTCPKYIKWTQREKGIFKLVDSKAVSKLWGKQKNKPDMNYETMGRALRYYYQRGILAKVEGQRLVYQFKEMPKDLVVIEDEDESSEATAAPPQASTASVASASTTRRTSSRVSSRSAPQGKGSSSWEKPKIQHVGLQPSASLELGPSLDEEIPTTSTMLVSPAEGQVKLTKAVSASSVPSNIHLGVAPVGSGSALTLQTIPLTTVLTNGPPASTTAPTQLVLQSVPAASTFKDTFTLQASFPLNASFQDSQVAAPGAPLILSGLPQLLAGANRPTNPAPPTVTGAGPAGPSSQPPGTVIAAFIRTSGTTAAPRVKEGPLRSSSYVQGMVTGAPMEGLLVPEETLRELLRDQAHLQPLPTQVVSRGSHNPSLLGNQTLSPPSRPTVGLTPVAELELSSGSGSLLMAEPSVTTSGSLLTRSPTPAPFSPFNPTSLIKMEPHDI
ETV5, sequence (P41161 whole entry): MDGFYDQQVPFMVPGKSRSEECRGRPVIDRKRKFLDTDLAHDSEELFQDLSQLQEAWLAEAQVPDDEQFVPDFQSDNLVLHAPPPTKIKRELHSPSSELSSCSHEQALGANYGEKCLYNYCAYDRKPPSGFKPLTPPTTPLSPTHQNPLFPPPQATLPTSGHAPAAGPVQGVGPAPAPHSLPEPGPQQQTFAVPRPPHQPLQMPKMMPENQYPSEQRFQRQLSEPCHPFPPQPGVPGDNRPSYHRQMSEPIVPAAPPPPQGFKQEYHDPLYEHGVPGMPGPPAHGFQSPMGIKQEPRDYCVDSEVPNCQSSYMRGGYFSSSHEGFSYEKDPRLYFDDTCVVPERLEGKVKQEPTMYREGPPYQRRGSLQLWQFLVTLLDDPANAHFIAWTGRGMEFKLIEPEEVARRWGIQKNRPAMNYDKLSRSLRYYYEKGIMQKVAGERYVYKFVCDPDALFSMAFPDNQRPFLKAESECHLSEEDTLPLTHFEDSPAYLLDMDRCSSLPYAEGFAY
CRX, sequence (O43186 whole entry): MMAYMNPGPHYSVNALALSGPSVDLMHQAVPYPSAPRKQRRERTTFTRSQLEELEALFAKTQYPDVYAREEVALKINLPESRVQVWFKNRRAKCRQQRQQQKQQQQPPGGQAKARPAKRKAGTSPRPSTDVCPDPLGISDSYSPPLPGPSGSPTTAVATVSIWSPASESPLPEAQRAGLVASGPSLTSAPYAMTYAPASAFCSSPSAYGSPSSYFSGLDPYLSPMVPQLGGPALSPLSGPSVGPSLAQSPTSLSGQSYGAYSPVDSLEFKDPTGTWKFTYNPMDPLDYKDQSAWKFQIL
SPIB, sequence (Q01892 whole entry): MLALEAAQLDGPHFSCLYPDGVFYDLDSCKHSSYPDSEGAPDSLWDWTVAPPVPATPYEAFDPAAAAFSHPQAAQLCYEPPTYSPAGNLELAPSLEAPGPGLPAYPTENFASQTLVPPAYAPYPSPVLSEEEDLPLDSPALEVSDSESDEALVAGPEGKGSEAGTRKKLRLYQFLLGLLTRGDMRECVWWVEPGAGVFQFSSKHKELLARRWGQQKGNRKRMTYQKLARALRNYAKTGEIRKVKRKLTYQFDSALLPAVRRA
ETV1, sequence (P50549 whole entry): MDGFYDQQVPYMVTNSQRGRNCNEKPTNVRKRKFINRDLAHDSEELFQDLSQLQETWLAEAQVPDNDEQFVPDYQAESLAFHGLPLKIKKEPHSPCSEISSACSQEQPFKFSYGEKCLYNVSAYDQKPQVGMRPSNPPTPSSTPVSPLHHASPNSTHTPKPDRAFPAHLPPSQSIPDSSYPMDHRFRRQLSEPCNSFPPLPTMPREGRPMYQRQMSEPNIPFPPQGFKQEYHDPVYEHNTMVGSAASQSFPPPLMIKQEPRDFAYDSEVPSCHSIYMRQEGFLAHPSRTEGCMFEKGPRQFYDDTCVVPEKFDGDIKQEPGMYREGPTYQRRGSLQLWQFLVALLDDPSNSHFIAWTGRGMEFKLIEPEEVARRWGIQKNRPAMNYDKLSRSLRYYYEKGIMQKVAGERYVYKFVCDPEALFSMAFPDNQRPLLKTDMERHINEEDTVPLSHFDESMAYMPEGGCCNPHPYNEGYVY
HSF1, sequence (Q00613 whole entry): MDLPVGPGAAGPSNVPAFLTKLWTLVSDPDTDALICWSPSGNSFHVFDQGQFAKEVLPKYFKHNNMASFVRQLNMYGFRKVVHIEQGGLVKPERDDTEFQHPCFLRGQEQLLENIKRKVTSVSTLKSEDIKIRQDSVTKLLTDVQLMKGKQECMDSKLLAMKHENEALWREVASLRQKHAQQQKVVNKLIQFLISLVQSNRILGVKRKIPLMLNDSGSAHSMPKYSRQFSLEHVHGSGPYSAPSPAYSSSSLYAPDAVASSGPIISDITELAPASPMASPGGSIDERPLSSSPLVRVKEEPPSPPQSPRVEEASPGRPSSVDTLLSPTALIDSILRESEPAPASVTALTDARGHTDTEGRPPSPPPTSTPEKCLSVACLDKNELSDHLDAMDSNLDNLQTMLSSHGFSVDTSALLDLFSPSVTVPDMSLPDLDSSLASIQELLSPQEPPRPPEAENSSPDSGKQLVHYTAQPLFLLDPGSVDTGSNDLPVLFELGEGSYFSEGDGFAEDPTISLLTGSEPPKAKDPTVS
ELF1, sequence (P32519 whole entry): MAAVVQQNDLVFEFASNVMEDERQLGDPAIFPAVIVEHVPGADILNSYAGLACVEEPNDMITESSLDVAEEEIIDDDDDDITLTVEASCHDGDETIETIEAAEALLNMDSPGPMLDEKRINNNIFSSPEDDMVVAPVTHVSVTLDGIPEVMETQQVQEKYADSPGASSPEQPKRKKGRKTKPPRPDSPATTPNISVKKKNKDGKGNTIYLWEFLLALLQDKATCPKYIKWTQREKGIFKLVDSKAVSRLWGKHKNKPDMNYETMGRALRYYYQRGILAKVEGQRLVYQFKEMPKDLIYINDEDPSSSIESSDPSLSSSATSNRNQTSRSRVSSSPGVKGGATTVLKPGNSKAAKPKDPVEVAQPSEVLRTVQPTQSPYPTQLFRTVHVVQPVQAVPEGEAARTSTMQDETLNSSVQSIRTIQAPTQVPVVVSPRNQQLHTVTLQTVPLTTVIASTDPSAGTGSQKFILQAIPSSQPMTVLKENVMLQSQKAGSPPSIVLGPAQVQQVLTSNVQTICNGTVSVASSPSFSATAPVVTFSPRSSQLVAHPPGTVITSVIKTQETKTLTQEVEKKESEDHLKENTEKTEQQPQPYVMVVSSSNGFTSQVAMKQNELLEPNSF

CTTCGG was tested, and the binding signal [1] was 1.48 fold enrichment (6-mer frequency, TF over GST control), the binding signal [2] was 1.46 fold enrichment (6-mer frequency, TF over GST control) and the binding signal [3] was 1.58 fold enrichment (6-mer frequency, TF over GST control). For the same sequence, the binding signal [4] was 1.35 fold enrichment (6-mer frequency, TF over GST control), the binding signal [5] was 1.39 fold enrichment (6-mer frequency, TF over GST control) and the binding signal [6] was 1.24 fold enrichment (6-mer frequency, TF over GST control). For the same sequence, the binding signal [7] was 1.37 fold enrichment (6-mer frequency, TF over GST control), the binding signal [8] was 1.46 fold enrichment (6-mer frequency, TF over GST control) and the binding signal [9] was 1.38 fold enrichment (6-mer frequency, TF over GST control). The binding signal [10] was 1.51 fold enrichment (6-mer frequency, TF over GST control), the binding signal [11] was 1.54 fold enrichment (6-mer frequency, TF over GST control) and the binding signal [12] was 1.77 fold enrichment (6-mer frequency, TF over GST control). For the same sequence, the binding signal [13] was 1.48 fold enrichment (6-mer frequency, TF over GST control), the binding signal [14] was 1.5 fold enrichment (6-mer frequency, TF over GST control) and the binding signal [15] was 1.52 fold enrichment (6-mer frequency, TF over GST control). The binding signal [16] was 1.52 fold enrichment (6-mer frequency, TF over GST control), the binding signal [17] was 1.39 fold enrichment (6-mer frequency, TF over GST control) and the binding signal [18] was 1.52 fold enrichment (6-mer frequency, TF over GST control). The binding signal [19] was 1.72 fold enrichment (6-mer frequency, TF over GST control).
